Test [1] in a line: Primary qHTS for inhibitors of nuclear receptor binding SET domain protein 2 (NSD2) in an isogenic RCH-ACV NSD2 p.E1099K mutant (9B) (AID 1645876). Note: nearly all actives have a fitted effect of over 70% in size. Note: potency is the fitted concentration of half-maximal effect. To be noted: RCH-ACV NSD2 E1099K (9B) viability, CellTiter-Glo, 72 h; series mostly up to 44.9 µM. Background: In qHTS, concentration-response curves come from the screen itself.
Test [2] in a line: Primary qHTS for inhibitors of nuclear receptor binding SET domain protein 2 (NSD2) in an RCH-ACV wild type WT cells (2C) (AID 1645877). Note: nearly all actives have a fitted effect of over 70% in size. Note: potency is the fitted concentration of half-maximal effect. To be noted: RCH-ACV (leukaemia line) NSD2 WT (2C) viability, CellTiter-Glo, 72 h; series mostly up to 44.9 µM.
The target in test [3] is Rap guanine nucleotide exchange factor 3 (Homo sapiens) (UniProt O95398). As to the kind of experiment: Confirmatory qHTS for antagonist of cAMP-regulated guanine nucleotide exchange factor 3 (EPAC1) (AID 1645880). Note: nearly all actives have a fitted effect of over 55% in size. To be noted: EPAC1 Rap1B-BODIPY-GDP exchange, fluorescence; series mostly up to 115 µM. The procedure, abridged: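 Released BODIPY-GDP fluoresces less than Rap1-bound BODIPY-GDP; the signal is followed at 480/540 nm at 5-min intervals over 30 min, after 5 min at room temperature. Reactions contain 100 nM EPAC1, 250 nM RAP1B-BODIPY-GDP and 50 uM GDP; results are normalized to ATA and DMSO.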

Test [4] shares this target. As to the kind of experiment: Confirmatory qHTS for agonist of cAMP-regulated guanine nucleotide exchange factor 3 (EPAC1) (AID 1645881).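 Note: EPAC1 catalysed release of BODIPY-GDP from Rap1B seen as fluorescence loss; nearly all actives have a fitted effect of over 75% in size.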 To be noted: EPAC1 Rap1B BODIPY-GDP exchange fluorescence, 100% = cAMP control response; series mostly up to 154 µM.
In test [5] the target is Rap guanine nucleotide exchange factor 4 (Homo sapiens) (UniProt Q8WZA2). The test can be described thus: Confirmatory qHTS for agonist of cAMP-regulated guanine nucleotide exchange factor 4 (EPAC2) (AID 1645884).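 Note: nucleotide exchange releases bodipy-GDP from Rap1 and this lowers its fluorescence; nearly all actives have a fitted effect of over 65% in size.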 Particulars: EPAC2 GEF activity, Rap1B-BODIPY-GDP fluorescence, percent relative to cAMP agonist control; series mostly up to 154 µM.

Here are results for 28 compounds from PubChem BioAssay (NCATS).

Inconclusive results are not listed. Activity calls are given as the source filed them. Calls come from the whole dose curve; as a rule, active = well fitted curve in the direction sought with a large enough effect; inconclusive = small, poorly fitted or top-dose-only effect, or another doubt; inactive = no such curve, though single readings can be large; an effect the other way counts as inactive or inconclusive.

Rap guanine nucleotide exchange factor 3 (Homo sapiens), sequence (O95398 whole entry, looked up): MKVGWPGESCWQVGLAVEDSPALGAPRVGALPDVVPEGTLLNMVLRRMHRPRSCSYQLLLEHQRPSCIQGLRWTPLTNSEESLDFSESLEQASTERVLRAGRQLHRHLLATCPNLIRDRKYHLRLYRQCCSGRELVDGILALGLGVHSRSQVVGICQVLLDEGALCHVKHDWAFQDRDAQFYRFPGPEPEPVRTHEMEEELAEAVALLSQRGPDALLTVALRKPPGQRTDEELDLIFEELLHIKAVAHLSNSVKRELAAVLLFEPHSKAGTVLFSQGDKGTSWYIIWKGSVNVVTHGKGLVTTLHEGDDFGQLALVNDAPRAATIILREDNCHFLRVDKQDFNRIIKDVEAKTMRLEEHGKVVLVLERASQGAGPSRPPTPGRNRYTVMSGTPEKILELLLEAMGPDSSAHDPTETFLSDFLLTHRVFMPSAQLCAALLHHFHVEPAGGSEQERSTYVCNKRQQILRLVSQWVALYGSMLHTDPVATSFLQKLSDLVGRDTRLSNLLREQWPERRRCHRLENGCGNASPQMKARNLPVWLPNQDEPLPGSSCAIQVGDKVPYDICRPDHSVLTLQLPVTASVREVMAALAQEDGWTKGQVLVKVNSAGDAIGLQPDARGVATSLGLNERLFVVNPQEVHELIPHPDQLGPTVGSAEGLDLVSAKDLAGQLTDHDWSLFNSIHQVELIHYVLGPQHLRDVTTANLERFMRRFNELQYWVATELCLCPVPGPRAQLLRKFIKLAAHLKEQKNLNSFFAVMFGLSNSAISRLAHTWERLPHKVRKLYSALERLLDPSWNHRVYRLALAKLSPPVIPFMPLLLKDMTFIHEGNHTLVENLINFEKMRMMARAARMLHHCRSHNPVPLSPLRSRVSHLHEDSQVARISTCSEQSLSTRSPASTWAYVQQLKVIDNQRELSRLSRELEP
Rap guanine nucleotide exchange factor 4 (Homo sapiens), sequence (Q8WZA2 whole entry, looked up): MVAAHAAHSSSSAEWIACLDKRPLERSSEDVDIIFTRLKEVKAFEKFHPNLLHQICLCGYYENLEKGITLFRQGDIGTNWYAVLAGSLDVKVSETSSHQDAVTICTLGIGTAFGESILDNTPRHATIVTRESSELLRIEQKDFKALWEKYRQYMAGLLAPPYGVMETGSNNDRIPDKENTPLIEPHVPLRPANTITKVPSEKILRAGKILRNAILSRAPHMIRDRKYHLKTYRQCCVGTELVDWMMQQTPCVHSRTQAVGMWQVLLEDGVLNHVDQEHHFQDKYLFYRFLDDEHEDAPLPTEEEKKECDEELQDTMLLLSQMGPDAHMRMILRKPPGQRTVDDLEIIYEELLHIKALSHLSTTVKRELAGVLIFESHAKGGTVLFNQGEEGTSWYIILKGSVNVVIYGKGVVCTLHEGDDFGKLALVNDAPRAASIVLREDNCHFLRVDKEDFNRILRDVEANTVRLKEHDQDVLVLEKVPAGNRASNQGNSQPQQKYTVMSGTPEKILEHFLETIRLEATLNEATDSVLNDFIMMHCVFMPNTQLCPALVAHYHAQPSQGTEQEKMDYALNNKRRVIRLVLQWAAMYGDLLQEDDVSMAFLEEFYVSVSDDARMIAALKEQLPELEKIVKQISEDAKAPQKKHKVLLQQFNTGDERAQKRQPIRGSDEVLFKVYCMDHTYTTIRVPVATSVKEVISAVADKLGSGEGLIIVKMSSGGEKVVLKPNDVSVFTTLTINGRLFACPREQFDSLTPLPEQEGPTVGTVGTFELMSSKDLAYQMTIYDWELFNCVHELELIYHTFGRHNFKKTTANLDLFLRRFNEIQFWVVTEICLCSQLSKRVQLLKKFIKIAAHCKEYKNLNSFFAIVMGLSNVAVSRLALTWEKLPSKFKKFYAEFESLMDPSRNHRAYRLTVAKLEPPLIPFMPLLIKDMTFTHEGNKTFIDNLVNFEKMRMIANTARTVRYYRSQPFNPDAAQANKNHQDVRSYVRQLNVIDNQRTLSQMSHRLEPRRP

`CCN[C@@H](C)Cc1ccccc1`: the Potency entry in test [1] and in test [2] was “inactive” throughout.

For `CC(=O)NC1CCSC1=O` (stereo unspecified), the Potency result in test [1] and in test [2] was “inactive” each time.

As for `CC(C)c1c(CN(C)C(C)Cc2ccccc2)n(C)n(-c2ccccc2)c1=O` (stereo unspecified), the Potency entry in test [1] and in test [2] was “inactive” throughout.

`CC(Cc1ccccc1)N(C)Cc1ccco1` (stereo unspecified): the Potency result in test [1] and in test [2] was “inactive” in each case.

`Clc1ccccc1N1CCNCC1`: the Potency entry in test [1] and in test [2] was “inactive” each time.

Regarding `O=c1[nH]c2ccccc2n1C1CCNCC1`, the Potency entry in test [1] and in test [2] was “inactive” each time.

With `CC(C)(N)Cc1ccccc1Cl`, the Potency result in test [1] and in test [2] was “inactive” throughout.

As for `C=CCN1C[C@H](C)N([C@H](c2ccc(C(=O)N(CC)CC)cc2)c2cccc(OC)c2)C[C@H]1C`, the Potency entry in test [1] and in test [2] was “inactive” in each case.

Take `COc1cccc([C@@]2(O)CCCC[C@@H]2CN(C)C)c1`: the Potency entry in test [1] and in test [2] was “inactive” each time.

Regarding `[N-]=[N+]=CC(=O)OC[C@H](N)C(=O)O`, the Potency result in test [1] and in test [2] was “inactive” in each case.

With `COc1ccc2c3c1O[C@H]1[C@H](O)CC[C@H]4[C@@H](C2)N(C)CC[C@@]341`, the Potency entry in test [1] and in test [2] was “inactive” throughout.

For the compound `O=C1c2ccccc2C(=O)c2ccccc21`, the Potency result in test [1] and in test [2] was “inactive” throughout.

For the compound `Clc1cccc(SC2CCNCC2)n1`, the Potency result in test [1] and in test [2] was “inactive” each time.

Take `CC(=O)C1CCOC1=O` (stereo unspecified): the Potency result in test [1] and in test [2] was “inactive” in each case.

With `CC[N+]1(CC)CCC(OC(=O)C(O)(c2ccccc2)c2ccccc2)C1` (stereo unspecified), the Potency result in test [1] and in test [2] was “inactive” throughout.

For the compound `C[C@H]1[C@@H]2Cc3ccc(O)cc3[C@@]1(C)CCN2C`, the Potency result in test [1] and in test [2] was “inactive” in each case.

As to `CCC1(c2ccccc2)C(=O)N(COC)C(=O)N(COC)C1=O`, the Potency entry in test [1] and in test [2] was “inactive” throughout.

With `COc1cccc(C(=O)CCN[C@@H](C)[C@H](O)c2ccccc2)c1`, the Potency was 16.8 µM (active) in test [1] and 9.44 µM (active) in test [2].

For `Nc1ccccc1`, the Potency result in test [1] and in test [2] was “inactive” throughout.

With `O=C1c2ccccc2C(=O)C1C(=O)C(c1ccccc1)c1ccccc1`, the call in test [3], in test [4] and in test [5] was inactive.

For `O=C(O)CCCc1ccc(N(CCCl)CCCl)cc1`, the Potency entry in test [1] and in test [2] was “inactive” each time.

Consider `CCN[C@@H](C)Cc1cccc(C(F)(F)F)c1`, for which the Potency result in test [1] and in test [2] was “inactive” each time.

Regarding `CN1CC[C@]23c4c5ccc(O)c4O[C@H]2[C@@H](O)CC[C@H]3[C@H]1C5`, the Potency result in test [1] and in test [2] was “inactive” throughout.

In the case of `NC(=O)CS(=O)C(c1ccccc1)c1ccccc1` (stereo unspecified), the Potency result in test [1] and in test [2] was “inactive” in each case.

With `c1ccc(N2CCNCC2)cc1`, the Potency entry in test [1] and in test [2] was “inactive” in each case.

On to `COc1cc(CCN)cc(OC)c1OC`, for which, in test [2], the Potency was 41.8 µM (active).

Turning to `C[C@]12CCC(=O)C=C1CC[C@@H]1[C@H]3CC[C@](C)(O)[C@@]3(C)CC[C@@H]12`, the figures for the Potency in test [1] and in test [2] were 34.7 µM (active) and 21.9 µM (active), respectively.

For `NC1=NC(=O)C(c2ccccc2)O1` (stereo unspecified), the Potency result in test [1] and in test [2] was “inactive” each time.
